These results are taken from PubChem BioAssay AID1491 (National Center for Advancing Translational Sciences (NCATS), 2009).

SMILES strings stand for the structures. Values joined by “and” are separate entries in the source; they are usually repeats but may differ in a detail not shown here. Identical values can stand only once. Records with an inconclusive call do not appear. Where a call stands in place of a potency, no number is given. Active and inactive are the calls of the source. Calls follow the shape of the dose curve; as a rule, active = well fitted inhibition curve with a large enough effect in the main read-out, with a control signal flat; inconclusive = small, poorly fitted or top-dose-only effect, or a change in a side signal; inactive = flat fitted curve, though single readings scatter.

For this test, the target named is Neuropeptide S receptor (Homo sapiens) (UniProt Q6W5P4). Nature of the test: Confirmation Concentration-Response Assay for Antagonists of the Neuropeptide S Receptor: cAMP Signal Transduction. The procedure, abridged:
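LANCE TR-FRET cAMP read-out: 665/620 nm emission ratio, with the 620 nm donor channel also reported, after 2 h RT detection. Stably transfected CHO-NPSR cells got compound titrations and 100 nM NPS in stimulation reagent for 60 min at 37C. IC50 came from Hill fits.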
Potency is read from the fitted curve at half-maximal effect.

Chain of Neuropeptide S receptor (Homo sapiens) (Q6W5P4 whole entry, looked up): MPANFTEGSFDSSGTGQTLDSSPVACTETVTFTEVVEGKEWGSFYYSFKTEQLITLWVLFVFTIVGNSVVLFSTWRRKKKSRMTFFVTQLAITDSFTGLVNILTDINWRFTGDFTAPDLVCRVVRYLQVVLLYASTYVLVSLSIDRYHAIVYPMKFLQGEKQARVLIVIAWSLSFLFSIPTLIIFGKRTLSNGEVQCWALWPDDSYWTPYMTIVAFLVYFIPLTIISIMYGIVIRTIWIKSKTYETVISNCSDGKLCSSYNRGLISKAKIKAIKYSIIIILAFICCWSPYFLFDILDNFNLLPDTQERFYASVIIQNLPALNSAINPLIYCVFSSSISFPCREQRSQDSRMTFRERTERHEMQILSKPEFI

On to `N#CC1=C(NC=NCc2ccccc2)Oc2ccc3ccccc3c2C1c1ccccc1` (stereo not drawn), for which the Potency is 1.58 µM (active).
The entry for `O=C(N1CCOCC1)C1(c2ccc(Cl)cc2)CCCC1` is “inactive”; for `CCOc1ccccc1NC1=CC(=O)CC(c2ccccc2)C1` (stereo not drawn) it is “inactive”; for `COc1cc(/C=C2\SC(c3ccc(C)cc3)=NC2=O)cc(OC)c1O` it is 10 µM (active).
The figure for `CN(C)C(=S)N=Nc1[nH]c2ccccc2c1O` is 10 µM (active).
The figure for `O=C(/C=C/c1ccco1)NC(=S)Nc1nc(-c2ccc3ccccc3c2)cs1` is 3.98 µM (active).
In the case of `Cc1oc2c(c1C(=O)NCc1cccnc1)C(=O)c1ccccc1C2=O`, the Potency entry was “inactive”.
As for `CS(=O)(=O)c1nc(-c2ccccc2)cc(C(F)(F)F)n1`, the Potency is 7.94 µM (active).
Turning to `c1ccc(CSC2=NNC(c3ccccn3)S2)cc1` (stereo not drawn), the Potency entry was “inactive”.
The figure for `CC(C)(C)OC(=O)Nc1ncnc2c1C(c1ccccc1)c1c(ccc3ccccc13)O2` (stereo not drawn) is 3.55 µM (active).
With `COc1ccc(OC)c(C2C(C(=O)Nc3nc4ccccc4s3)=C(C)NC3=C2C(=O)CCC3)c1` (stereo not drawn), the Potency was 2.82 µM (active).
Next, `O=C(NCCCN1CCOCC1)c1cc2c(=O)[nH]c3ccccc3c2s1`: “inactive”; `O=C(O)c1cccc(Nc2ncnc3ccccc23)c1`: “inactive”; `Cc1cccc(N2CCN(C(=O)c3ccc(CNc4c(N5CCC(C)CC5)c(=O)c4=O)cc3)CC2)c1C`: “inactive”.
The figure for `CCOC(=O)C1CCCN(c2ncnc3c2oc2ccccc23)C1` (stereo not drawn) is 50.1 µM (active) and 12.6 µM (active); for `CCOC(=O)c1cnc(Nc2nc3ccccc3o2)nc1CSC(=S)N(CC)CC` it is “inactive”; for `CCOC(=O)CCCC(=O)Nc1ncnc2c1C(c1ccccc1)c1c(ccc3ccccc13)O2` (stereo not drawn) it is 2 µM (active).
Next, `CC(C)Cc1nc(N2CCN(C(=O)c3ccccc3)CC2)c(C#N)c2c1CCC2`: “inactive”; `O=C(O)CCCCCNc1nc(=S)[nH]c2ccccc12`: “inactive”.
`O=C(c1ccccc1-c1nc2ccccc2[nH]1)N1CCCCC1`: the Potency entry was “inactive”.
`c1cncc(-c2nc(-c3ccco3)cs2)c1`: the Potency entry is “inactive”.
Next, `C=CCNC(=O)/C(C#N)=C/c1cn(-c2ccccc2)nc1-c1ccc(OC)c([N+](=O)[O-])c1`: “inactive”.
On to `CCOc1ccc(C2c3c(ncn(-c4ccccc4)c3=N)Oc3ccc4ccccc4c32)cc1OCC` (stereo not drawn), for which the Potency was 2 µM (active).
